The nature of assay [1]: NCI Yeast Anticancer Drug Screen. Data for the mec2-1 strain (AID 157). Particulars: S. cerevisiae mec2-1 strain, active compounds read high. In short, it runs like this:
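Test agents were screened against the mec2-1 yeast strain, with defined DNA repair or cell cycle alteration. Growth was scored as inhibition against vehicle-only controls.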

A short description of assay [2]: NCI Yeast Anticancer Drug Screen. Data for the sgs1 mgt1 strain (AID 161).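 Note: 0% = growth of cultures given vehicle only.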 Particulars: S. cerevisiae sgs1 mgt1 strain, active compounds read high. The method, boiled down:
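Mutant yeast exposed to compound; growth scored against vehicle-only wells.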

Assay [3] can be described thus: NCI Yeast Anticancer Drug Screen. Data for the cln2 rad14 strain (AID 165).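 Note: 0% = growth equal to vehicle treated cultures.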 Particulars: S. cerevisiae cln2 rad14 strain, active compounds read high. The method, boiled down:
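Growth of compound-exposed yeast (cln2 rad14 genotype) measured and expressed as inhibition relative to vehicle.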

The nature of assay [4]: NCI Yeast Anticancer Drug Screen. Data for the bub3 strain (AID 167). Particulars: S. cerevisiae bub3 mutant strain, active compounds read high. In short, it runs like this: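 Steps: expose the mutant yeast strain to compound; grow alongside vehicle-treated cultures; measure growth; express inhibition against the vehicle cultures.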
Assay [5] in a line: NCI Yeast Anticancer Drug Screen. Data for the mlh1 rad18 strain (AID 175). Particulars: S. cerevisiae mlh1 rad18 strain growth inhibition, active compounds read high. In short, it runs like this:
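In this whole-cell yeast screen, a strain with altered DNA damage repair is challenged with compound, and its growth is measured against matched vehicle-treated controls.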

Assay [6] in a line: NCI Yeast Anticancer Drug Screen. Data for the rad50 strain (AID 155).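 Note: 0% = growth of vehicle-only cultures of the same strain.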 To be noted: S. cerevisiae rad50 strain growth inhibition, active compounds read high. In short, it runs like this:
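Inhibition values express reduced yeast growth in compound-treated cultures relative to vehicle-treated controls.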

The mark [7] stands for this setting: at 5.0 µM (retest, dose inferred, filed as 0.5).
The mark [8] stands for this setting: at 50.0 µM (retest, dose inferred, filed as 5.0).

“And” between values parts separate entries of the source, which are not always exact repeats. Identical values can stand only once. Compounds without any hit were thinned out: in the full panel of roughly 79,000, 15% have a hit. Unmarked numbers belong to inactive results. The source made the active and inactive calls. Cut-off read from the data, not from the text of the source: active = growth inhibition above about 70%; inactive = the rest.

Regarding `COc1ccc2c(c1)CCc1c(-c3noc4c3CCc3cc(OC)ccc3-4)noc1-2`, the growth inhibition in assay [1] (setting [7]) is 5%; in assay [1] (setting [8]), 19%; in assay [1] (at 50.0 µM), 19%; in assay [2] (setting [7]) it was 4%; in assay [2] (setting [8]), -2%; in assay [2] (at 50.0 µM), -0.9%. Moreover, the growth inhibition in assay [3] (setting [7]) was 11%; in assay [3] (setting [8]), 9%; in assay [3] (at 50.0 µM) it was 53.5%; in assay [4] (setting [7]) it was -2%; in assay [4] (setting [8]), 2%; in assay [4] (at 50.0 µM), -7.75%. Also, the growth inhibition is -2% in assay [5] (setting [7]), 10% in assay [5] (setting [8]) and 54.2% in assay [5] (at 50.0 µM).
As to `O=[N+]([O-])/C(C(Cl)=C(Cl)Cl)=C(/Sc1ccccc1)N1CCCCC1`, the growth inhibition in assay [1] (setting [7]) was 3%; in assay [1] (setting [8]), 95% (active); in assay [1] (at 50.0 µM), 88.5% (active); in assay [2] (setting [7]), -17%; in assay [2] (setting [8]) it was 93% (active); in assay [2] (at 50.0 µM), 77.6% (active). For the same compound, the growth inhibition in assay [3] (setting [7]) is -7%; in assay [3] (setting [8]) it was 95% (active); in assay [3] (at 50.0 µM) it was 85.2% (active); in assay [4] (setting [7]) it was -19%; in assay [4] (setting [8]), 96% (active); in assay [4] (at 50.0 µM), 86.1% (active). For the same compound, the values for the growth inhibition in assay [5] (setting [7]), in assay [5] (setting [8]) and in assay [5] (at 50.0 µM) were -3%, 96% (active) and 77.9% (active), respectively.
Take `O=C1CCS(=O)(=O)c2ccccc21`: the growth inhibition in assay [6] (setting [7]) is 21%; in assay [6] (setting [8]), 100% (active); in assay [6] (at 50.0 µM), 91.2% (active); in assay [1] (setting [7]) it was -2%; in assay [1] (setting [8]), 99% (active); in assay [1] (at 50.0 µM), 65.4%. In addition, the growth inhibition in assay [3] (setting [7]) was 3%; in assay [3] (setting [8]), 94% (active); in assay [3] (at 50.0 µM) it was 36.9%; in assay [4] (setting [7]), 34%; in assay [4] (setting [8]), 99% (active); in assay [4] (at 50.0 µM), 33.4%. The results for the growth inhibition in assay [5] (setting [7]), in assay [5] (setting [8]) and in assay [5] (at 50.0 µM) were 36%, 99% (active) and 64%, respectively.
On to `CCOC(=O)c1[nH]c(Br)c(-c2ccc(OC)c(OC)c2)c1Br`, for which the growth inhibition in assay [6] (setting [7]) was 1%; in assay [6] (setting [8]) it was 98% (active); in assay [6] (at 50.0 µM), 92.1% (active); in assay [1] (setting [7]), -8%; in assay [1] (setting [8]) it was 97% (active); in assay [1] (at 50.0 µM), 63.5%. Further, the growth inhibition in assay [3] (setting [7]) was 26%; in assay [3] (setting [8]) it was 99% (active); in assay [3] (at 50.0 µM) it was 88.8% (active); in assay [4] (setting [7]) it was -2%; in assay [4] (setting [8]), 99% (active); in assay [4] (at 50.0 µM) it was 88% (active). Further, the values for the growth inhibition in assay [5] (setting [7]), in assay [5] (setting [8]) and in assay [5] (at 50.0 µM) were 8%, 97% (active) and 94.2% (active), respectively.
Take `O=C(O)c1ccccc1-c1c2cc([N+](=O)[O-])c(=O)c(Br)c-2oc2c(Br)c(O)c([N+](=O)[O-])cc12`: the growth inhibition in assay [6] (setting [7]) is 27%; in assay [6] (setting [8]), 91% (active); in assay [6] (at 50.0 µM), 77.5% (active); in assay [2] (setting [7]) it was 25%; in assay [2] (setting [8]) it was 66%; in assay [2] (at 50.0 µM), 62%. Moreover, the growth inhibition was 34% in assay [3] (setting [7]); 66% in assay [3] (setting [8]); 88.5% (active) in assay [3] (at 50.0 µM); 32% in assay [4] (setting [7]); 75% (active) in assay [4] (setting [8]); 66.5% in assay [4] (at 50.0 µM). In addition, the growth inhibition in assay [5] (setting [7]) is 42%; in assay [5] (setting [8]), 96% (active); in assay [5] (at 50.0 µM) it was 72.1% (active).
With `CC(=O)OC1=Cc2ccccc2C(c2ccccc2)c2ccccc21` (stereo unspecified), the growth inhibition in assay [1] (setting [7]) is -3%; in assay [1] (setting [8]), 31%; in assay [1] (at 50.0 µM), 9.55%; in assay [2] (setting [7]) it was 2%; in assay [2] (setting [8]) it was 18%; in assay [2] (at 50.0 µM), 16.5%. Besides, the growth inhibition in assay [3] (setting [7]) was 20%; in assay [3] (setting [8]), 37%; in assay [3] (at 50.0 µM), 10.7%; in assay [4] (setting [7]) it was 8%; in assay [4] (setting [8]), 20%; in assay [4] (at 50.0 µM), 14.3%. Moreover, the growth inhibition in assay [5] (setting [7]) was 11%; in assay [5] (setting [8]) it was 53%; in assay [5] (at 50.0 µM) it was 18.3%.
Turning to `CN(C)/C(N)=N\c1nc2ccc(Cl)cc2s1`, the growth inhibition in assay [6] (setting [7]) was -13%; in assay [6] (setting [8]), 15%; in assay [6] (at 50.0 µM), 10.9%; in assay [2] (setting [7]), -17%; in assay [2] (setting [8]) it was 4%; in assay [2] (at 50.0 µM), 8.3%. Further, the growth inhibition in assay [3] (setting [7]) was -20%; in assay [3] (setting [8]), -10%; in assay [3] (at 50.0 µM), 15.9%; in assay [4] (setting [7]) it was -1%; in assay [4] (setting [8]), 12%; in assay [4] (at 50.0 µM), -11.1%. Besides, the growth inhibition is -3% in assay [5] (setting [7]), 48% in assay [5] (setting [8]) and 9.05% in assay [5] (at 50.0 µM).
Take `CC(=O)CCCOC(C)=O`: the growth inhibition is 63% in assay [6] (setting [7]); 78% (active) in assay [6] (setting [8]); 14.7% in assay [6] (at 50.0 µM); 77% (active) in assay [2] (setting [7]); 78% (active) in assay [2] (setting [8]); 7.85% in assay [2] (at 50.0 µM). The growth inhibition is 10% in assay [3] (setting [7]); 22% in assay [3] (setting [8]); 24.6% in assay [3] (at 50.0 µM); 62% in assay [4] (setting [7]); 86% (active) in assay [4] (setting [8]); -0.55% in assay [4] (at 50.0 µM). For the same compound, the growth inhibition in assay [5] (setting [7]) is 45%; in assay [5] (setting [8]) it was 75% (active); in assay [5] (at 50.0 µM), 31.6%.
Consider `O=C1OS(=O)(=O)c2cc3c(cc21)C1C(C2C3C3(Cl)C(Cl)=C(Cl)C2(Cl)C3(Cl)Cl)C2(Cl)C(Cl)=C(Cl)C1(Cl)C2(Cl)Cl` (stereo unspecified), for which the growth inhibition in assay [6] (setting [7]) was -18%; in assay [6] (setting [8]), 58%; in assay [6] (at 50.0 µM), 83.9% (active); in assay [2] (setting [7]) it was 55%; in assay [2] (setting [8]), 80% (active); in assay [2] (at 50.0 µM) it was 86.6% (active). The growth inhibition in assay [3] (setting [7]) was 8%; in assay [3] (setting [8]) it was 77% (active); in assay [3] (at 50.0 µM), 60.9%; in assay [4] (setting [7]) it was 3%; in assay [4] (setting [8]) it was 81% (active); in assay [4] (at 50.0 µM), 74% (active). Also, the values for the growth inhibition in assay [5] (setting [7]), in assay [5] (setting [8]) and in assay [5] (at 50.0 µM) were 63%, 91% (active) and 73.8% (active), respectively.
With `CCCC(C)c1ccc(O)cc1` (stereo unspecified), the growth inhibition in assay [1] (setting [7]) was 1%; in assay [1] (setting [8]) it was 16%; in assay [1] (at 50.0 µM) it was 43.9%; in assay [2] (setting [7]), 0%; in assay [2] (setting [8]), 16%; in assay [2] (at 50.0 µM), 51.7%. The growth inhibition is 4% in assay [3] (setting [7]); -3% in assay [3] (setting [8]); -26.3% in assay [3] (at 50.0 µM); -2% in assay [4] (setting [7]); 17% in assay [4] (setting [8]); 24.6% in assay [4] (at 50.0 µM). Besides, the growth inhibition was 2% in assay [5] (setting [7]), 39% in assay [5] (setting [8]) and 91.7% (active) in assay [5] (at 50.0 µM).
`OCC(O)C(O)C(O)C(O)C(SCc1ccccc1)SCc1ccccc1` (stereo unspecified): the growth inhibition in assay [6] (at 50.0 µM) is 9.5% and -3.9% and -5.4%; in assay [1] (at 50.0 µM), -1.5% and -0.6% and 8.55%; in assay [2] (at 50.0 µM), 6.25% and -7.1% and 8.7%; in assay [3] (at 50.0 µM), -9.4% and -3.35% and -11.2%; in assay [4] (at 50.0 µM), -3.7% and -7.25% and 2.05%; in assay [5] (at 50.0 µM) it was 10.1% and 3.6% and 10.6%.
